Only a selection was taken, and hits are over-represented in it overall.
Pf Dd2 inh: Plasmodium falciparum Dd2 growth inhibition | Potency, µM (doses to about 28.9 µM), inactives show at the top dose activity, negative = inhibition, most hits filed as inhibitors | 120,000 tested, 4.3% active | AID 1347417 | P. falciparum Dd2 growth, SYBR Green, 72 h; active = well fitted inhibition curve with a large enough effect;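 note: plate controls were DMSO vehicle for no effect and reference drug for full effect; nearly all actives have a fitted effect of over 65% in size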
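Infected erythrocytes (Dd2, 0.3% parasitemia, 2.5% hematocrit final) are added to compound in RPMI-1640/Albumax II medium, grown 72 h at 37C in low oxygen, then lysed with saponin/Triton-X containing SYBR Green and read by fluorescence.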
Numbers without * were called inactive; i = inactive; [ ] = dose if it differs, or a comment. Potency is the fitted concentration of half-maximal effect.

SMILES | Pf Dd2 inh
Cn1cc([C@@H](NC(=O)c2cccc3c2NCCC3)C2CC(O)C2)cn1 (stereo partly drawn) | 2%
CCCN(CCC)C(=O)[C@@]12CCCC[C@H]1N(CCC(C)C)C(=O)CC2 | 10µM*
CN(C)C(=O)c1ccc(OC2CCN(C(=O)c3ccccc3)CC2)nc1 | 25%
Cc1cnc(C(=O)NC2C[C@H]3CC[C@@H](C2)N3S(=O)(=O)c2ccc(C)c(F)c2)cn1 (stereo partly drawn) | i
O=C(c1ccccc1F)N1CCCC(c2noc(COc3ccccc3)n2)C1 (stereo not drawn) | -6%
COc1ccccc1N1CCCc2ncc(C(=O)NCCc3c[nH]c4ccccc34)cc21 | -19%[44.1 µM]
Cc1ccncc1C(=O)N1CCC2(CC1)CC(N1CCN(c3ccccn3)CC1)CCO2 (stereo not drawn) | i
COC(=O)c1ccc(OCC2c3cc(OC)c(OC)cc3CCN2C(=O)Cc2ccc(OC)cc2)cc1 (stereo not drawn) | 10µM*
Cn1cccc1C(=O)N1CCC(N2C[C@H](O)C[C@H]2C(=O)NC2CCCCC2)CC1 | i
O=C(NCCc1ccccc1)c1ccc(CSc2nc3ccncc3n2Cc2ccccc2F)cc1 | 7.1µM*
CCOc1cccc(CNC(=O)c2cc3c(=O)[nH]c(C)cn3n2)c1 | i
CCn1ccc(C(=O)N2CCc3c(nc(-c4ccc(OC)cc4)[nH]c3=O)C2)n1 | -29%
COc1ccc(CN2CCn3c(nn(-c4ccc(F)cc4F)c3=O)C2)cc1 | -1%
O=C(c1ccco1)n1nc(-c2ccc(Cl)cc2)nc1NCc1ccc(F)cc1 | 61%
Cc1cc(C)n2ncc(C(=O)N3CCC(=O)N(CC4CC4)C(C(C)C)C3)c2n1 (stereo not drawn) | -7%
CNC(=O)N1CCCC(c2nc(C(C)C)no2)CCNC(=O)CC1 (stereo not drawn) | 27%
O=C1NCc2ccccc2CC12CCN(Cc1ccc(Oc3ccccc3)cc1)C2 (stereo not drawn) | 11µM*
Cc1cccc(-c2nocc2CCC(=O)NCc2ccccc2F)c1 | -20%
CC(=O)N1CCCC1c1nc(C2CN(C(=O)CCn3cc(C)cn3)C2)no1 (stereo not drawn) | 12%
COc1cccc(C(=O)N[C@@H]2CN(C)C[C@H]2CN(C)C)c1OC | 38%
Cc1ccc(C)c(Cn2c(=O)n(Cc3ccc(C(=O)NC4CCN(Cc5ccccc5)CC4)cc3)c(=O)c3ccccc32)c1 | -3%
Cc1ccncc1C(=O)N1CC(N(C)Cc2cccnc2)C1 | -10%
CC(NC(=O)c1cc2sccc2n1Cc1ccc(F)cc1)c1ccccc1 (stereo not drawn) | i
COc1cccc(-c2nc3c(c(SCc4ccccc4Cl)n2)Cc2c(CO)cnc(C)c2O3)c1 | 2%
O=C(CN1CCCCCCC1)N1CCCC2(CCNC2)C1 (stereo not drawn) | 7%
SMILES | Pf Dd2 inh
COc1ccc(CN2Cc3cc(NC(=O)c4ccccc4F)ccc3OC(C)C2=O)c(OC)c1 (stereo not drawn) | 3.2µM*
O=C(NCC1CCN(Cc2ccccc2Cl)CC1)c1cc2ccc3cccnc3c2[nH]1 | 7.9µM*
CCOC(=O)c1ccc(N2C(=O)c3n[nH]c(-c4cccs4)c3C2c2cccc(O)c2)cc1 (stereo not drawn) | -18%
Cc1ccc(CNC(=O)N2CCC(Cc3nc(-c4ccncc4)n[nH]3)CC2)cc1 | -10%
O=C(c1cc(C2CC2)[nH]n1)N1CCc2n[nH]c(=O)n2CC1 | i
CC(=O)N1Cc2ccccc2OC2(CCN(C(=O)c3cccc4[nH]ccc34)CC2)C1 | -14%
COc1ccc(S(=O)(=O)c2c(O)c3ccc(C(=O)NCc4ccc(F)cc4)cc3[nH]c2=O)cc1 | -17%
CCC(C)(C)C(=O)N1CCC(N2CC3CC(C2)[C@H]2CCCC(=O)N2C3)CC1 (stereo partly drawn) | -7%
CCn1cc(CN2CCC3(CC2)CN(C)CC3COC)cn1 (stereo not drawn) | -5%
CC1=C[C@@H](CN2CCN(c3ncccn3)CC2)[C@H](C(C)C)C[C@H]1Cc1nnc(Cc2c[nH]c3ccccc23)o1 | 3.5µM*
COc1cccc(CN2CCCC(Nc3cc(N)ncn3)C2)c1 (stereo not drawn) | -19%
CSc1cccc(NC(=O)Cn2ccn3nc4c(c3c2=O)CCCC4)c1 | -5%
COc1ccccc1-c1nnc2n1C(C(=O)N(C)C)CC2 (stereo not drawn) | 2%[44.1 µM]
CC(C)NC(=O)N1CC2ON=C(C(=O)NCCc3ccc(Cl)cc3)C2C1 (stereo not drawn) | -6%
O=C(c1ccncc1)N1CCCC(COc2ccccc2C(=O)N2CCOCC2)C1 (stereo not drawn) | -5%
CCOc1ccccc1C(=O)Nc1ccc2nc(N(CC)CC)cc(C)c2c1 | -7%
COCCNc1ncc(-c2ccc(OC)c(OC)c2)c2c1OCC2 | i
O=C(Cn1nc(-c2ccc(Cl)cc2)c2ccccc2c1=O)Nc1cccc(C(F)(F)F)c1 | 16%
CN1C(=O)COC[C@@H]1[C@H](O)c1ccc(NC(=O)Nc2ccccc2)cc1 | -17%[44.1 µM]
Cc1cccc(C2C=C(c3ccc(C)c(C)c3)Nc3nnnn32)c1 (stereo not drawn) | 11µM*
CN1CCC2(C1)CN(Cc1ccccc1)c1ccc(C(=O)NCCOc3ccccc3)cc12 (stereo not drawn) | -1%
COc1cccc(CNC(=O)C2Cn3cccc3C(=O)N2)c1OC (stereo not drawn) | i
CC[C@H]1CN(S(=O)(=O)c2ccccc2)CC[C@H]1CC(=O)NCCN1CCOCC1 | i
Cc1cn2nc(C(=O)NCC(C)C)cc2c(N2CCCC2)n1 | i
Cc1nc(C2CC(N)C2)cc(N2CCC(CN3CCCC3=O)CC2)n1 (stereo not drawn) | -9%
SMILES | Pf Dd2 inh
O=C(Nc1ccc([C@@H](O)[C@H]2COCC(=O)N2CC2CCCCC2)cc1)C1CCC1 | i
Cc1nn(CCO)cc1CN1CCC2(CC1)C(C(=O)O)CC(=O)N2C (stereo not drawn) | -11%
CC(=O)NCCC(=O)N1Cc2ccccc2CC2(CCCN2CC2CCNCC2)C1 (stereo not drawn) | 20%
O=C(CN1C(=O)NC(c2ccccc2Cl)C2=C1COC2=O)NCc1ccc2c(c1)OCO2 (stereo not drawn) | i
CN(C)c1ccc(-c2nc3ccccn3c2Nc2ccc3c(c2)OCCO3)cc1 | 10µM*
CC(C)(C)OC(=O)N1CCC(c2c(C(=O)N3CCN(C(=O)c4ccco4)CC3)cnn2-c2cccc(Cl)c2)CC1 | 10µM*
N#Cc1ccc(CN2CCC3(CC2)CC(c2cccnc2)=NO3)cc1 | i
O=C(c1ccc(F)c(Cl)c1)N1CCCC2(C1)NC(=O)N(Cc1ccccc1)C2=O (stereo not drawn) | -24%
CC(=O)N1CCC([C@@H]2CN(Cc3cccc(Cl)c3)C[C@H]2CO)CC1 | i
COc1ccc(CN(C(=O)c2ccco2)c2ccc(CC(=O)NCCc3ccccc3)cc2)cc1 | 4µM*
CNC(=O)[C@@H](Cc1ccccc1)N1CCC[C@H]1C(=O)N1CCCCC1 | -24%[44.1 µM]

Screens (PubChem BioAssay)
